# Laboratory results as given in publication PMC7862700, “An all-to-all approach to the identification of sequence-specific readers for epigenetic DNA modifications on cytosine”.
# Legend:
# Assay in all cases: DAPPL (digital affinity profiling via proximity ligation, sequencing); 10 mM Tris-HCl pH 7.5, 50 mM NaCl, 1 mM DTT, 4% glycerol, room temperature, 30 min; GST-TFs on glutathione beads, 16-mer random dsDNA library, 0.1% formaldehyde crosslink after washing; high values mean tight binding
# FLI1 = molecular target: T1, FLI1 (Homo sapiens, UniProt Q01543 1-452); conditions: protein: recombinant; tags: N-terminal GST; dsDNA, one strand shown
# T1 sequence: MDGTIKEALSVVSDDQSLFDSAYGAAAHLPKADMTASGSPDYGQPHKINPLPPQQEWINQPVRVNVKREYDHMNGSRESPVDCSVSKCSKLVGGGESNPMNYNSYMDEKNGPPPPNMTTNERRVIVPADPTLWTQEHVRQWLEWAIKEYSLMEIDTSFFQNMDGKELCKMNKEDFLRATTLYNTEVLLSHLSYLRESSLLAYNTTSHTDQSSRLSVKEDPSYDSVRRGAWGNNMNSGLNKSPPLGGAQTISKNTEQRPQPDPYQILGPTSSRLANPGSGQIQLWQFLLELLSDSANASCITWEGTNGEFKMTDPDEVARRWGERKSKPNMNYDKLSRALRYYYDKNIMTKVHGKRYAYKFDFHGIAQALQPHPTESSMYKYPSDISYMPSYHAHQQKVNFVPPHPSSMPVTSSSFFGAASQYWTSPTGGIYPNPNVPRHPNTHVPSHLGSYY
# Procedure, shortened: (§1)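 In yeast, human transcription factors were expressed with a GST fusion, then pulled down on glutathione beads and given DNA barcodes. Pooled with a tag-only sample, they were exposed to 200 nmole of a 16-mer random double-stranded DNA library (Tris/NaCl/DTT/glycerol buffer, room temperature, 30 min), washed, crosslinked with 0.1% formaldehyde, proximity-ligated using BsaI/T4 ligase for 1 h at 37 °C, PCR-amplified and read on an Illumina NextSeq500. Each hexamer's frequency of reads for a factor, divided by the matching frequency for the tag-only sample, gives the binding signal.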
# ELK1 = molecular target: T2, ELK1 (Homo sapiens, UniProt P19419 1-428); conditions: protein: recombinant; tags: N-terminal GST; dsDNA, one strand shown
# T2 sequence: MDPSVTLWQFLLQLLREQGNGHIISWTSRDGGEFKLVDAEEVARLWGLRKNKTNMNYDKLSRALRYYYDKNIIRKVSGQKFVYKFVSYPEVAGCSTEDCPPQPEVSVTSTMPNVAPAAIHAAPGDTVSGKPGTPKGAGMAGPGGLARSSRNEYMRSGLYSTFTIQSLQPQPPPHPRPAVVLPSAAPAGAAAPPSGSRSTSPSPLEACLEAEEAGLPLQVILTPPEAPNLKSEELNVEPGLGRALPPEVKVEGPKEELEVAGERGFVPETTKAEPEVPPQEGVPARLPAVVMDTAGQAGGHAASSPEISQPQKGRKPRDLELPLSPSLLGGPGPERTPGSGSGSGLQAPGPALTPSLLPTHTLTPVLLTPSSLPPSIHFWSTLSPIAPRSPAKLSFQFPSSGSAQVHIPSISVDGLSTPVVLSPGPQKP
# Procedure, shortened: as §1
# GABPA = molecular target: T3, GABPA (Homo sapiens, UniProt Q06546 1-454); conditions: protein: recombinant; tags: N-terminal GST; dsDNA, one strand shown
# T3 sequence: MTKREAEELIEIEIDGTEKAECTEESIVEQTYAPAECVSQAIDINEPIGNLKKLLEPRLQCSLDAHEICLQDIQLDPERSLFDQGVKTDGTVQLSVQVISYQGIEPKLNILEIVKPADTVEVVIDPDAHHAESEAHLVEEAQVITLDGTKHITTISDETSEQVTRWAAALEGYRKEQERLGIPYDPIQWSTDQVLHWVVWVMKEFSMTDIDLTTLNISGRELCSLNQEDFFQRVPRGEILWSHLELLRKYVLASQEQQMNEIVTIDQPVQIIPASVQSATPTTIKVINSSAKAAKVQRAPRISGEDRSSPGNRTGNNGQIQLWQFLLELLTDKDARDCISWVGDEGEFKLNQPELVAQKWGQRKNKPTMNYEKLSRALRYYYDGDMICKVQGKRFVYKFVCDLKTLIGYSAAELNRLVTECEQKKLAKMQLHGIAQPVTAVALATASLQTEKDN
# Procedure, shortened: as §1
# ERG = molecular target: T4, ERG (Homo sapiens, UniProt P11308 1-479); conditions: protein: recombinant; tags: N-terminal GST; dsDNA, one strand shown
# T4 sequence: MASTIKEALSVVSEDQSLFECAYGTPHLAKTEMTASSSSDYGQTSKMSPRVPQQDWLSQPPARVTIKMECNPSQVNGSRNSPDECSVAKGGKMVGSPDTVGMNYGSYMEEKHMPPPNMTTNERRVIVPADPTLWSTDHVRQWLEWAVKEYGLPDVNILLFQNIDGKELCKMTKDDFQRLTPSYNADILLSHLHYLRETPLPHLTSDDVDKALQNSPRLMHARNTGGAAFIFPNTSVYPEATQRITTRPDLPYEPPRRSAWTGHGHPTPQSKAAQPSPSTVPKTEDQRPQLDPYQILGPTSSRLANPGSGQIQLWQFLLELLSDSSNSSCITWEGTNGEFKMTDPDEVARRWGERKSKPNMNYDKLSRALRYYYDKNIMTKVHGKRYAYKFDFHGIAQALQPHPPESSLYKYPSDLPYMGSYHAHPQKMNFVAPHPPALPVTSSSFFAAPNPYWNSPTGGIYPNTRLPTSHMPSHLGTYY
# Procedure, shortened: as §1
# ELF1 = ELF1 (Homo sapiens, UniProt P32519 1-619); conditions: protein: recombinant; tags: N-terminal GST; dsDNA, one strand shown
# Procedure, shortened: as §1
# EHF = molecular target: T5, EHF (Homo sapiens, UniProt Q9NZC4 1-300); conditions: protein: recombinant; tags: N-terminal GST; dsDNA, one strand shown
# T5 sequence: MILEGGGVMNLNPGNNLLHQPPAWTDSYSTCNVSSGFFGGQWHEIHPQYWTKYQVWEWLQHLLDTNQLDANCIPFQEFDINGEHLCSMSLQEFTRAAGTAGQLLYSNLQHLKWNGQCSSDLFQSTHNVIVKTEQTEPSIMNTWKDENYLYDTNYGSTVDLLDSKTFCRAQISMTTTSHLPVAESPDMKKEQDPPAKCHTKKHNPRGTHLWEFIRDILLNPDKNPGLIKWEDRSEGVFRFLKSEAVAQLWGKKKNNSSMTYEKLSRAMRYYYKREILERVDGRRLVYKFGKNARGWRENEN
# Procedure, shortened: as §1
# SPIB = SPIB (Homo sapiens, UniProt Q01892 1-262); conditions: protein: recombinant; tags: N-terminal GST; dsDNA, one strand shown
# Procedure, shortened: as §1
# ELK3 = molecular target: T6, ELK3 (Homo sapiens, UniProt P41970 1-407); conditions: protein: recombinant; tags: N-terminal GST; dsDNA, one strand shown
# T6 sequence: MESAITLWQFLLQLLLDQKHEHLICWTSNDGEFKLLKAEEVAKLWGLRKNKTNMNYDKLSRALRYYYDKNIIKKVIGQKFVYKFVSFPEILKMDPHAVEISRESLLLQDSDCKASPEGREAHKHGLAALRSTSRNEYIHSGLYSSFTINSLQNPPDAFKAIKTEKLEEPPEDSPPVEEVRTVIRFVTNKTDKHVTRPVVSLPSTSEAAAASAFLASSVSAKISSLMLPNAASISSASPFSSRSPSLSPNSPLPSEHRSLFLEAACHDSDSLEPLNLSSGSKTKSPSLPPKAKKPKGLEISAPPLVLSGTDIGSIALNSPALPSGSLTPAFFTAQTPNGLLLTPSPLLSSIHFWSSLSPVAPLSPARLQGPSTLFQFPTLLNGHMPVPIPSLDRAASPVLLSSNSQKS
# Procedure, shortened: as §1
# FEV = molecular target: T7, FEV (Homo sapiens, UniProt Q99581 1-238); conditions: protein: recombinant; tags: N-terminal GST; dsDNA, one strand shown
# T7 sequence: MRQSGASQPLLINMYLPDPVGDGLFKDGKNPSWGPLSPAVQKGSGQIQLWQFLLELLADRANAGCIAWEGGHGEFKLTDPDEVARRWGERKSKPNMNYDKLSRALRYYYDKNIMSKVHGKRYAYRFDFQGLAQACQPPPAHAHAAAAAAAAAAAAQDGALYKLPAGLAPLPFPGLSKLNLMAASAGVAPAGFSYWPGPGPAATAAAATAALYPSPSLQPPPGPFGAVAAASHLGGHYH
# Procedure, shortened: as §1
# ETV5 = ETV5 (Homo sapiens, UniProt P41161 1-510); conditions: protein: recombinant; tags: N-terminal GST; dsDNA, one strand shown
# Procedure, shortened: as §1
# HSF1 = HSF1 (Homo sapiens, UniProt Q00613 1-529); conditions: protein: recombinant; tags: N-terminal GST; chain copies: 3; dsDNA, one strand shown
# Procedure, shortened: as §1
# ELF4 = ELF4 (Homo sapiens, UniProt Q99607 1-663); conditions: protein: recombinant; tags: N-terminal GST; dsDNA, one strand shown
# Procedure, shortened: as §1
# ELK4 = molecular target: T8, ELK4 (Homo sapiens, UniProt P28324-2 1-405); conditions: protein: recombinant; tags: N-terminal GST; dsDNA, one strand shown
# T8 sequence: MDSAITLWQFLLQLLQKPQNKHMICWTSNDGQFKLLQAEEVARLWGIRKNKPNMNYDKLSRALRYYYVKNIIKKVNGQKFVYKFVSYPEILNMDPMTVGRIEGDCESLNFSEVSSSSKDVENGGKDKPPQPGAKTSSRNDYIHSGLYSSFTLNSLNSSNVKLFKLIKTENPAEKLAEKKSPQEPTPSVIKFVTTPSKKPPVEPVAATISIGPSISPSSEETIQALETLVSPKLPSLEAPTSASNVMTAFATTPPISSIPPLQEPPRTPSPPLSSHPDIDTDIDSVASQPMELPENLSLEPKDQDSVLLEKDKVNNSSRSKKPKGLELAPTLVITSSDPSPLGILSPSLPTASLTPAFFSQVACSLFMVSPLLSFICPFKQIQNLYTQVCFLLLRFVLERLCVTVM
# Procedure, shortened: as §1
# ETV2 = molecular target: T9, ETV2 (Homo sapiens, UniProt O00321 1-342); conditions: protein: recombinant; tags: N-terminal GST; dsDNA, one strand shown
# T9 sequence: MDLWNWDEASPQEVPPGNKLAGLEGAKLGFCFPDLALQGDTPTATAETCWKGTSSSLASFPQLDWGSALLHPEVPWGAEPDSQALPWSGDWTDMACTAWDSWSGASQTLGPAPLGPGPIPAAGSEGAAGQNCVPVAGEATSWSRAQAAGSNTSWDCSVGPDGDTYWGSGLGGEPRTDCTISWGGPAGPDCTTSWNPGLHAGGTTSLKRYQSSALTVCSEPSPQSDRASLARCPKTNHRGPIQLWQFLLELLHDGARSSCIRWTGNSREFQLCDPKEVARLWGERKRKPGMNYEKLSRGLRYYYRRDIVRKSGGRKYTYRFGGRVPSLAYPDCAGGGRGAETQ
# Procedure, shortened: as §1
# CRX = CRX (Homo sapiens, UniProt O43186 1-299); conditions: protein: recombinant; tags: N-terminal GST; dsDNA, one strand shown
# Procedure, shortened: as §1
# ETV1 = ETV1 (Homo sapiens, UniProt P50549 1-477); conditions: protein: recombinant; tags: N-terminal GST; dsDNA, one strand shown
# Procedure, shortened: as §1
# SPI1 = SPI1 (Homo sapiens, UniProt P17947 1-270); conditions: protein: recombinant; tags: N-terminal GST; dsDNA, one strand shown
# Procedure, shortened: as §1
# ELF3 = molecular target: T10, ELF3 (Homo sapiens, UniProt P78545 1-371); conditions: protein: recombinant; tags: N-terminal GST; dsDNA, one strand shown
# T10 sequence: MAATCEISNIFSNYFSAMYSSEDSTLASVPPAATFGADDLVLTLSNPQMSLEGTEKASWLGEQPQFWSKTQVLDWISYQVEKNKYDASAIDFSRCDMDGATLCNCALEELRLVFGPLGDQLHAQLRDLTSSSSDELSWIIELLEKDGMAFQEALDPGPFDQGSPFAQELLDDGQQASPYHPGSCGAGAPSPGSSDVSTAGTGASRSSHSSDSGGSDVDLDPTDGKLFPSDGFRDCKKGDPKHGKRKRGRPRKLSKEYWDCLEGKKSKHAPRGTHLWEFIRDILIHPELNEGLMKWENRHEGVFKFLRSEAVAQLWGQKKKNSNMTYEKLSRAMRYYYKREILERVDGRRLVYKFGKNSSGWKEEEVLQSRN
# Procedure, shortened: as §1
# Sequence of ELF4 (Q99607 whole entry): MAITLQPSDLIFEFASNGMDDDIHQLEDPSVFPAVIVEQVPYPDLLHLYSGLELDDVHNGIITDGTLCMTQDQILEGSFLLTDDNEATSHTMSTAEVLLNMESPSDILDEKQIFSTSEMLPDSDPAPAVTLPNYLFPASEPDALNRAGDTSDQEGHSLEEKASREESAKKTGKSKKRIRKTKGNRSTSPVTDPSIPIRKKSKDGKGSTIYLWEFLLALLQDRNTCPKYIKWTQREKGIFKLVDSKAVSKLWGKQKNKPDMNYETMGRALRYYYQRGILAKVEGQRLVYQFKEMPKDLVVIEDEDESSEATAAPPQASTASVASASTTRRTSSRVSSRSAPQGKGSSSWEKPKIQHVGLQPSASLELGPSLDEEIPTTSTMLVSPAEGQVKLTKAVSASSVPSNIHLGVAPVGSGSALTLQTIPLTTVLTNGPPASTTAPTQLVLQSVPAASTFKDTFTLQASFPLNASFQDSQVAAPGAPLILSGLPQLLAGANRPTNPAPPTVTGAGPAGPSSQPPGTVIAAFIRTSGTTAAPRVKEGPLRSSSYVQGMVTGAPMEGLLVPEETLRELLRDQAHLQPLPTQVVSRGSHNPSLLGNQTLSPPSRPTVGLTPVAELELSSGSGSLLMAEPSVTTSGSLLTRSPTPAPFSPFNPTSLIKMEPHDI
# Sequence of HSF1 (Q00613 whole entry): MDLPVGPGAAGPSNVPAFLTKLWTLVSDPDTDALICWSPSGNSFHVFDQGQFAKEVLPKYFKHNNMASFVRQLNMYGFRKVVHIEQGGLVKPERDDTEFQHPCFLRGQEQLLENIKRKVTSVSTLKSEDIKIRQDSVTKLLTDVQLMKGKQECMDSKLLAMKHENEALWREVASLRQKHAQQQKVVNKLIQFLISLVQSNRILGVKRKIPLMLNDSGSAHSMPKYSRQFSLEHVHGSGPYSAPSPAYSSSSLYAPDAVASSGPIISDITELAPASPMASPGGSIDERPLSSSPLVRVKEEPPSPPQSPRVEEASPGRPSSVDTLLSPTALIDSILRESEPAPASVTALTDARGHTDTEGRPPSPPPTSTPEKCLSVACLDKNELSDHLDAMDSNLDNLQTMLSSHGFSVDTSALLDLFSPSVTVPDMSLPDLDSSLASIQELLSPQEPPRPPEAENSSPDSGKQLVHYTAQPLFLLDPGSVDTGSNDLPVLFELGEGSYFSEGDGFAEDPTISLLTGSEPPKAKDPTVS
# Sequence of ETV5 (P41161 whole entry): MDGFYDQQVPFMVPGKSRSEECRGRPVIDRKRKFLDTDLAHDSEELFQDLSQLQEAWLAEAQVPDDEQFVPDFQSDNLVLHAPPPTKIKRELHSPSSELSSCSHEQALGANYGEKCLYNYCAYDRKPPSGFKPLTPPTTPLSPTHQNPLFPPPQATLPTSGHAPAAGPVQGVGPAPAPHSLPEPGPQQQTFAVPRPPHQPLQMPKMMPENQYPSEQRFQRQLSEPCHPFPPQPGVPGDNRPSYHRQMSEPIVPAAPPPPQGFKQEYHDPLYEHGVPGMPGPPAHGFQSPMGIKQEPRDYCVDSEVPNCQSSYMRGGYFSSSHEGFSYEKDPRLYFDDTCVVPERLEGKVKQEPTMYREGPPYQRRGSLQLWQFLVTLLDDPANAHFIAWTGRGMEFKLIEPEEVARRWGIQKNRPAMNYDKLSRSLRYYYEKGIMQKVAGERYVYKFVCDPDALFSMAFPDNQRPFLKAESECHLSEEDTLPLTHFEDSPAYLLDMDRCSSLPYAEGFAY
# Sequence of CRX (O43186 whole entry): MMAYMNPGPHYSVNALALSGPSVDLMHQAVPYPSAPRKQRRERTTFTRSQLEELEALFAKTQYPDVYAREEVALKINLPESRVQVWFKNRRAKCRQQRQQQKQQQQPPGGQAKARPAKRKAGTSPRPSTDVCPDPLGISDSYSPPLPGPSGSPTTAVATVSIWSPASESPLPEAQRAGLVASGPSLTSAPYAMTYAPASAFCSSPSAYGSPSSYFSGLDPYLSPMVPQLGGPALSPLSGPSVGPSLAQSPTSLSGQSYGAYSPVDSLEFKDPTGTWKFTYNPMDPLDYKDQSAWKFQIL
# Sequence of ELF1 (P32519 whole entry): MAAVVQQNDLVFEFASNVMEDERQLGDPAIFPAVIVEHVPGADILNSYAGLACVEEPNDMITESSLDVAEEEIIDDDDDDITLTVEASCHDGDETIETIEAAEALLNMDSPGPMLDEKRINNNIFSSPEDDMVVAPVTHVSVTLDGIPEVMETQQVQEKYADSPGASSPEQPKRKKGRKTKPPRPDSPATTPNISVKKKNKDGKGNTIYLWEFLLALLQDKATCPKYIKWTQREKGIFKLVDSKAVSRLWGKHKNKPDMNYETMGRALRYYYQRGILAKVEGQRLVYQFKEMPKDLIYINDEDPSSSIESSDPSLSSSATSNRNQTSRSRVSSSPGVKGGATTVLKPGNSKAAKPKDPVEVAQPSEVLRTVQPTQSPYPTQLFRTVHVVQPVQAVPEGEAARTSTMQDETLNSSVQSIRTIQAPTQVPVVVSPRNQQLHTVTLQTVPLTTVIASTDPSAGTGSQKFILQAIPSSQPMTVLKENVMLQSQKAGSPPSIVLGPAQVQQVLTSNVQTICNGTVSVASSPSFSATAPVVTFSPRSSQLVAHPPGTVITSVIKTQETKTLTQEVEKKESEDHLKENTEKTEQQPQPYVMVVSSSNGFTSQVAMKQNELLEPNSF
# Sequence of SPIB (Q01892 whole entry): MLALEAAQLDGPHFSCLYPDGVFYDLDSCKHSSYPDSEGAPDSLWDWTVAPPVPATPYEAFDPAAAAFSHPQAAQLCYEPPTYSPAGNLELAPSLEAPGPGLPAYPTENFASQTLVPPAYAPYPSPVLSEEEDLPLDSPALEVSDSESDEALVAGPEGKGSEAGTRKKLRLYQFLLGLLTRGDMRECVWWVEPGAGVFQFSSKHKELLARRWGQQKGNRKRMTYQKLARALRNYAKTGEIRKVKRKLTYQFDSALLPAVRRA
# Sequence of ETV1 (P50549 whole entry): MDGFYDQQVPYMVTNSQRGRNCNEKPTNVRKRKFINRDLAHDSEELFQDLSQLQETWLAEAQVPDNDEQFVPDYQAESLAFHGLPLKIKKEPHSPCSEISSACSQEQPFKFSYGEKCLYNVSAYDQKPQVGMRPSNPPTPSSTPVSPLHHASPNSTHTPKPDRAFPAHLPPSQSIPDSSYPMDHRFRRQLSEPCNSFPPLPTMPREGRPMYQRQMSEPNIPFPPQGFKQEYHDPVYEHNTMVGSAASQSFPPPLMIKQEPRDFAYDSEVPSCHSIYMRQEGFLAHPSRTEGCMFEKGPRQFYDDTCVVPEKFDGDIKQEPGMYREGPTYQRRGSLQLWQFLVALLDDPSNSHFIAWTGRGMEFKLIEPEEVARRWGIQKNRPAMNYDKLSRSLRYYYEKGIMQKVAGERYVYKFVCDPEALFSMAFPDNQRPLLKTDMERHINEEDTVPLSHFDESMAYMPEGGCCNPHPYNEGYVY
Sequence,binding signal (FLI1),binding signal (ELK1),binding signal (GABPA),binding signal (ERG),binding signal (ELF1),binding signal (EHF),binding signal (SPIB),binding signal (ELK3),binding signal (FEV),binding signal (ETV5),binding signal (HSF1),binding signal (ELF4),binding signal (ELK4),binding signal (ETV2),binding signal (CRX),binding signal (ETV1),binding signal (SPI1),binding signal (ELF3)
TCAAGG,"1.05 fold enrichment (6-mer frequency, TF over GST control)","1.05 fold enrichment (6-mer frequency, TF over GST control)","1.05 fold enrichment (6-mer frequency, TF over GST control)","1.1 fold enrichment (6-mer frequency, TF over GST control)","1.07 fold enrichment (6-mer frequency, TF over GST control)","1.09 fold enrichment (6-mer frequency, TF over GST control)","1.04 fold enrichment (6-mer frequency, TF over GST control)","1.19 fold enrichment (6-mer frequency, TF over GST control)","1.08 fold enrichment (6-mer frequency, TF over GST control)","1.03 fold enrichment (6-mer frequency, TF over GST control)","1.04 fold enrichment (6-mer frequency, TF over GST control)","1.01 fold enrichment (6-mer frequency, TF over GST control)","1.07 fold enrichment (6-mer frequency, TF over GST control)","1.19 fold enrichment (6-mer frequency, TF over GST control)","1.09 fold enrichment (6-mer frequency, TF over GST control)","1.12 fold enrichment (6-mer frequency, TF over GST control)",,
CCAAAT,"1.02 fold enrichment (6-mer frequency, TF over GST control)","1.1 fold enrichment (6-mer frequency, TF over GST control)","1.01 fold enrichment (6-mer frequency, TF over GST control)","1.1 fold enrichment (6-mer frequency, TF over GST control)","1.16 fold enrichment (6-mer frequency, TF over GST control)","1.05 fold enrichment (6-mer frequency, TF over GST control)","1.04 fold enrichment (6-mer frequency, TF over GST control)",,"1.08 fold enrichment (6-mer frequency, TF over GST control)","1.06 fold enrichment (6-mer frequency, TF over GST control)","1.02 fold enrichment (6-mer frequency, TF over GST control)","1.17 fold enrichment (6-mer frequency, TF over GST control)","1.04 fold enrichment (6-mer frequency, TF over GST control)",,"1.18 fold enrichment (6-mer frequency, TF over GST control)",,"1.09 fold enrichment (6-mer frequency, TF over GST control)","1.11 fold enrichment (6-mer frequency, TF over GST control)"
